# HTT aggregate: reduces HttQ103-GFP aggregates in PC12 cells. Potency, µM (series often up to 46.1 µM), inactives show at the highest dose activity change, negative = inhibition, usual class: inhibitors. AID 1688. actives 1.1% (n = 220,000). PC12 HttQ103-GFP aggregates, Acumen cytometry, 40 h; note: % is set by controls: 0 for no effect and ±100 for the full control effect; nearly all actives have a fitted effect of over 60% in size
#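 Inducible Q103 Huntingtin exon 1–GFP PC12 line, 1500 cells/well in phenol red free DMEM with 5% equine and 5% calf serum. Tebufenozide 100 nM induced expression; compounds titrated; aggregates quantified by cytometry.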
# KDM4E inh: blocks human JMJD2E demethylase activity. B2RXH2. JMJD2E catalytic domain, FDH-coupled NADH fluorescence (FDH is formaldehyde dehydrogenase). Potency, µM (highest dose often 57.1 µM), inactives show top-dose activity change, negative = inhibition, actives largely listed as inhibitors. actives 1.6% (n = 230,000); active = well fitted inhibition curve with a large enough effect, not every such curve was filed as active; inconclusive = small, poorly fitted or top-dose-only effect, or another doubt; inactive = no such curve, though single readings can be large or run the other way;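 note: 0% = wells with enzyme and -100% = buffer wells without enzyme; nearly all actives have a fitted effect of over 50% in size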
# HTT ATP protect: protects HTT-Q103 PC12 cells, measured by ATP; PC12 HTT-Q103 induced, cytoprotection, ATP luminescence, 40 h; Potency, µM (series often up to 56.4 µM), for inactives: cytoprotection (ATP increase), most hits filed as activators; actives 0.14% (n = 230,000); AID 1471; note: % of control where 0% means no effect; nearly all actives have a fitted effect of over 45% in size
#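 ATP quantification (ATPlite) reports survival of PC12 cells in which tebufenozide, 100 nM final, switches on Htt exon 1 with 103 glutamines linked to GFP; compounds are titrated.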
# L3MBTL1 block: L3MBTL1 (human) inhibition; Q9Y468; AlphaScreen L3MBTL1–H3K9me1 peptide binding; Potency, µM (doses to about 57.1 µM), inactives show at the highest dose activity, negative = inhibition, usual class: inhibitors; AID 485360; actives 0.66% (n = 230,000); note: % is set by controls: 0 for no effect and ±100 for the full control effect; nearly all actives have a fitted effect of over 60% in size
# Target sequence (Q9Y468 whole entry, looked up): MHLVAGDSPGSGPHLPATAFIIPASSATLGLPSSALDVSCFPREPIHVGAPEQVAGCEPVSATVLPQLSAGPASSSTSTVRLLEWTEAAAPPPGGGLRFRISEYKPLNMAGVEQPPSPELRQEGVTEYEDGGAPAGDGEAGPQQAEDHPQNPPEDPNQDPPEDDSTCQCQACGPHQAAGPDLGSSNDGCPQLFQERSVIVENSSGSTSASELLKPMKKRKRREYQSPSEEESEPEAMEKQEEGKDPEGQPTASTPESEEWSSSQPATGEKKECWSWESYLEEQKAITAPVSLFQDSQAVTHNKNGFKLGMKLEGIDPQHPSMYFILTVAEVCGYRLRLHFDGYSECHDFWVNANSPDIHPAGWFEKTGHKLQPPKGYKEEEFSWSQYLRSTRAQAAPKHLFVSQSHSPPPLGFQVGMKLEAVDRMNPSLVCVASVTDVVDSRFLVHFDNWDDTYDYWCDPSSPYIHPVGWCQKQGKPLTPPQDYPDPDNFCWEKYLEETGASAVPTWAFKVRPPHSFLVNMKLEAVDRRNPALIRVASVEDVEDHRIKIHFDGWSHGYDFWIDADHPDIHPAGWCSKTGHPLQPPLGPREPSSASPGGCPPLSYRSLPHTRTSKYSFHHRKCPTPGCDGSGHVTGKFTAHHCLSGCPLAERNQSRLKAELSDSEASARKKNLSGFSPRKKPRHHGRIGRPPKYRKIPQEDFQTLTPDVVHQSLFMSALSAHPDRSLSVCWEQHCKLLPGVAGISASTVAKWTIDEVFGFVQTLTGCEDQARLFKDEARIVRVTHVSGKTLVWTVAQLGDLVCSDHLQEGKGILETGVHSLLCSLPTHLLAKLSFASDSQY
#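 First, the protein-peptide complex forms for 30 min at room temperature (L3MBTL1 50 nM, biotinylated H3K9me1 peptide 75 nM). Next, compounds are pin-transferred and incubated 30 min. Finally, AlphaScreen beads are added and read after 30 min.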
# * hit, by the source's call; u = inconclusive; x = not tested or not shown; ! = not confirmed by another sample; [ ] = dose if it differs, or a comment. Sampled rows, rich in hits. Any-hit rate of the full collection: about 1.8%. Unless noted, calls come from the whole dose curve; as a rule, active = well fitted curve in the direction sought with a large enough effect; inconclusive = small, poorly fitted or top-dose-only effect, or another doubt; inactive = no such curve, though single readings can be large; an effect the other way counts as inactive or inconclusive. Potency is the fitted concentration of half-maximal effect.
SMILES,HTT aggregate,KDM4E inh,HTT ATP protect,L3MBTL1 block
CCOC(=O)/C(=N/Nc1ccc(Cl)cc1)Sc1nnnn1-c1ccc(C)cc1,2.5µM*,8%,5%[10 µM],7%
CCC(=O)Nc1nc(C)c(-c2csc(Nc3cccc(C(=O)O)c3)n2)s1,-3%[9.22 µM],-2%,-8%[10 µM],-23%
Oc1ccccc1/C=N/Nc1cc(N2CCCC2)nc(N2CCCC2)n1,u,u,-8%[10 µM],u
Cc1nccc2oc(=O)c(NC(=O)c3ccc(Cl)cc3)cc12,-2%,5%,11%[10 µM],27%
CCCCCn1c(=O)[nH]c2cc(C(=O)N3CCN(Cc4ccc5c(c4)OCO5)CC3)ccc2c1=O,8.9µM*,-3%,-14%,x
Cc1cc(=O)n(C)c(=O)n1CCCCCN1CCCC1,-9%,u,10%[10 µM],28µM*
COC(=O)NC(c1cccc(C)c1)[C@]1(C(C)=O)CCCC1=O (stereo partly drawn),x,x,-10%[10 µM],x
COc1cc(C[C@@H](C)[C@@H](C)Cc2ccc(O)c(OC)c2)ccc1O,x,x,x,-14%
CC1=CC(C)(C)N(C(=O)c2ccccc2)c2ccc(C)cc21,-6%,-3%,17%,3%
COc1cccc(/C=N/NC(=O)c2ccoc2C)c1O,u,14µM*,-64%[10 µM],-3%
Nc1sc2c(c1C(=O)NC1CCS(=O)(=O)C1)CCCC2 (stereo not drawn),17%,28µM*,-3%[10 µM],-1%
COc1cccc(N2CCN(c3c(C#N)c(C(F)(F)F)nn3C)CC2)c1,11µM*,3%,26%,x
COC(=O)[C@@H]1CC[C@H](C)[C@@H](c2ccc(C)cc2)N1C(=O)c1ccc(/C=N\OCC[C@@H]2C=C[C@H](OC(C)=O)[C@H](COC(C)=O)O2)cc1,x,x,0%[10 µM],x
CO[C@@H]1COC(=O)CCC[C@@H](C)[C@H](OC)COC(=O)CCC[C@H]1C,x,x,3%[10 µM],x
CN(c1ccccc1)S(=O)(=O)c1ccc(NC(=O)c2ccc(-c3ccccc3)cc2)cc1,13µM*,u,-37%,-2%
Cc1cc(C)c(C(=O)Nc2ccc(Br)c(C(F)(F)F)c2)c(C)c1,20µM*,-4%,x,12%
Oc1ccc(Nc2nc(-c3ccc4ccccc4c3)cs2)cc1,23%[9.22 µM],u,-55%[10 µM],x
O=C(CCN1CCN(c2ccccc2)CC1)N/N=C/c1ccc(O)c(O)c1O,-6%,-6%,11%,5.6µM*
O=C1C=CC(=O)C2=C1C1c3ccccc3C2c2ccccc21,x,14µM*,-125%,x
C/C(=N/NC(=O)c1ccncc1)c1cc2ccc(O)cc2oc1=O,13µM*,u,22%[10 µM],-4%
O=C(O)CCCN1C(=O)/C(=C/C=C/c2ccco2)SC1=S,14%[9.22 µM],0%,-14%[10 µM],0.71µM*
CN(c1ccccc1)S(=O)(=O)c1cccc(NC(=O)c2cc(=O)c3ccccc3o2)c1,13µM*,15%,-123%,x
Fc1ccc(Nc2ccnc(-c3ccccc3C(F)(F)F)n2)cc1,x,x,-11%,x
COc1ccc(C(=O)CSc2cc(C)nc3nc(C)nn23)cc1OC,x,-10%,13µM*,14%
CC1=C(/C=C/C(C)=C/C=C/C(C)=C/C(=O)Nc2ccc(O)cc2)C(C)(C)CCC1,u,20µM*!,u,-4%
SMILES,HTT aggregate,KDM4E inh,HTT ATP protect,L3MBTL1 block
COc1cccc(Cn2c(=O)c(C)nc3cnc(N4CCOCC4)nc32)c1,x,x,-36%,x
CCOC(=O)c1sc(NC(=O)c2cc(-c3ccccc3)nc3ccccc23)c(C#N)c1C,7.1µM*,-8%,-91%,-8%
CC(Sc1nc2sc3c(c2c(=O)n1-c1ccccc1)CCCC3)C(=O)O (stereo not drawn),12%[9.22 µM],-7%,-39%[10 µM],10%
CN1CCN(c2nc(-c3ccc4c(c3)OCO4)nc3ccccc23)CC1,x,x,-20%,x
C/C(=N/Nc1nc(-c2ccccc2)cc(-c2ccccc2)n1)c1ccc(N)cc1,15%,4%,-24%[10 µM],-16%
Cc1nc2ccccc2cc1OCc1ccccc1,13µM*,-1%,-23%,14%
CCSc1nnc(NC(=O)C(C)(C(F)(F)F)C(F)(F)F)s1,25µM*,-8%,-44%,x
CC1(C)CC(=O)C(/C=N/c2ccccn2)=C(O)C1,22µM*,6%,-5%,9%
O=c1c(-c2ccc(F)cc2)nc2cnc(N3CCOCC3)nc2n1CCc1ccccc1,x,x,-11%,x
O=C(NCCCO)c1ccc2nc(-c3ccco3)c(-c3ccco3)nc2c1,-5%,13µM*,10%[10 µM],28µM*
CCOC(=O)OCC1OC(c2cc(C)cc(C)c2)C=CC1OC(=O)OCC (stereo not drawn),x,x,-5%[10 µM],x
CCN(CC)c1ccc2cc(-c3nc(-c4ccc(OC)cc4)cs3)c(=O)oc2c1,2.8µM*,-8%,-9%[10 µM],135%
CCCCC[C@H](O)C/C=C1/C(=O)C=C[C@@H]1C/C=C\CCCC(=O)O,x,-6%,11µM*,x
O=c1c(OC2OC(CO)C(O)C(O)C2OC2OC(CO)C(O)C(O)C2OC2OC(CO)C(O)C(O)C2O)c(-c2ccc(O)c(O)c2)oc2cc(O)cc(O)c12 (stereo not drawn),-13%[9.22 µM],14µM*,-7%[10 µM],x
O=c1[nH][nH]c2c(N=Cc3ccccc3O)ccc(F)c12,-8%[9.22 µM],-11%,-9%[10 µM],3.5µM*
COc1ccc2nc(NC(=O)C3CCN(S(=O)(=O)c4cccs4)CC3)sc2c1,u,3%,-53%,x
Cc1ccc(S(=O)(=O)OC[C@@H]2CN3[C@H](c4ccc(Br)cc4)[C@H](C)CC[C@H]3C(=O)O2)cc1,x,x,-55%[10 µM],x
CC(C)CO/N=C1/[C@H]2O[C@@H]2[C@@H](O)[C@H]2[C@H]1CCn1c(=O)n(-c3ccccc3)c(=O)n12,x,x,-2%[10 µM],x
COc1ccc(C2c3cc(OC)c(OC)cc3Cc3c4cc(OC)c(OC)cc4cc[n+]32)cc1OC (stereo not drawn),x,-22%,-87%,x
O=c1c2c(O)cc(O)cc2oc2ccc(O)c(O[C@@H]3O[C@H](CO)[C@@H](O)[C@H](O)[C@H]3O[C@H]3O[C@H](CO)[C@@H](O)[C@H](O)[C@H]3O)c12,x,x,x,3%
CO[C@@H]1COC(=O)[C@H](COCc2ccccc2)NC(=O)C/C=C\[C@@H](C)[C@H](OC)COC(=O)[C@H](COCc2ccccc2)NC(=O)C/C=C\[C@H]1C,x,x,20%[10 µM],x
COc1ccccc1C1=NNC(=Nc2cccc(S(=O)(=O)N(C)C)c2)SC1,11µM*,u,u,u
N#CCCCS(=O)(=O)c1ccccc1,x,12%,-20%,x
C[C@@H](CN(C)C)CN1c2ccccc2CCc2ccccc21,0%[20.6 µM],-11%[25.5 µM],-14%[40.3 µM],x
O=C(CSc1c2c(nc3ccccc13)CCC2)N1CCCC1,u,-1%,10µM*,x
CC(C)CN=Cc1c(O)c([N+](=O)[O-])cc2oc3c(c12)CCCC3,-8%,13µM*,-16%[1.9 µM],-8%
COc1cccc(COc2cc3ccccc3nc2C)c1,1.8µM*,3%,-29%,18%

# From PubChem
